Screening data (PubChem)
Only some compounds are listed: those with a hit (about 17% of all), similar ones and a draw of the others.
HepG2 tox: HepG2 cytotoxicity, counter-screen for TGF-b inhibitors; HepG2 CAGA-GFP viability, ATP luminescence, 18 h; Potency, µM (top dose mostly 46.1 µM), inactives show top-dose activity change, negative = cytotoxicity, usual class: cytotoxic; 0.76% of 410,000 active; AID 588856
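HepG2 CAGA-GFP cells (1000/well, DMEM with 1% FBS) received compound, then TGF-beta at 500 pg/mL final, and were incubated 18 hours at 37 degrees C. Viability was read by CellTiter-Glo luminescence. Media-only wells were set as complete cell-killing and DMSO as no toxicity.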
HT1080NT lethal: kills 2HG-producing HT-1080-NT fibrosarcoma cells; Potency, µM (titrated, usually from 46.1 µM), without a hit: at the top dose activity, negative = less viability, actives largely listed as cytotoxic; 1.6% of 360,000 active; AID 686970; HT-1080-NT fibrosarcoma viability, CellTiter-Glo ATP luminescence, 48 h;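 also: NT is the 2HG producing partner of a matched IDH1 knockdown line; 0% = DMSO-treated cells and -100% = media-only wells without cells; nearly all actives have a fitted effect of over 55% in size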
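Luminescent CellTiter-Glo readout after 48 hours of compound exposure at 37 degrees C defined viability of HT-1080-NT cells. Activity was normalized to DMSO wells and cell-free media wells; concentration-response curves were fitted and assigned curve classes.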
TDP1 cell noCPT: qHTS for Inhibitors of human tyrosyl-DNA phosphodiesterase 1 (TDP1): qHTS in cells in absence of CPT. DT40 Tdp1-/- hTDP1 cells, no CPT, ATP luminescence, 48 h. Potency, µM (top dose mostly 46.2 µM), for the others: at the top dose activity change, negative = growth inhibition, most hits filed as inhibitors. AID 686978, 2013. 15% of 420,000 active; also: % is scaled to controls: 0 for no effect and ±100 for the full control effect; nearly all actives have a fitted effect of over 55% in size
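Chicken DT40 Tdp1-/- cells complemented with human TDP1, screened without camptothecin (DMSO vehicle only), 400 cells/well. Compounds pin-transferred, cells incubated at 37 °C for at least 48 hr. Growth read as ATP-dependent luminescence (CellTiter-Glo, 30 min at RT).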
TGFb inhibitor: TGF-b pathway inhibition | HepG2 CAGA-GFP TGF-b/SMAD3 reporter, GFP fluorescence, 18 h; TGF-beta stimulated, 500 pg/mL final | Potency, µM (top dose mostly 46.1 µM), inactives show top-dose activity, negative = inhibition, most hits filed as inhibitors | 1.2% of 410,000 active; also: % is scaled to controls: 0 for no effect and ±100 for the full control effect; nearly all actives have a fitted effect of over 65% in size
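Using HEPG2 CAGA-GFP reporter cells at 1000 cells/well, we pinned test compounds, stimulated with recombinant TGF-beta (500 pg/mL final) and measured total well GFP after 18 h.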
DT40 TDP1 CPT: DT40-hTDP1 cell growth loss with CPT | 12% of 420,000 active | chicken DT40 Tdp1-/-;hTDP1 cells + 20 nM CPT, ATP luminescence, 48 h | Potency, µM (highest dose often 46.2 µM), for inactives: at the top dose activity change, negative = growth inhibition, hits mostly inhibitors | AID 686979; also: % is scaled to controls: 0 for no effect and ±100 for the full control effect; nearly all actives have a fitted effect of over 55% in size
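Cell growth measured by CellTiter-Glo luminescence after a minimum 48 h, 37 C compound exposure with 20 nM CPT in Tdp1-knockout DT40 cells stably expressing hTDP1, seeded 400/well; qHTS titration format.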
HT1080 IDH1KD tx: kills HT-1080 cells with IDH1 knockdown; HT-1080 IDH1 knockdown viability, ATP luminescence, 48 h; Potency, µM (top dose mostly 46.1 µM), for inactives: at the highest dose activity, negative = toxicity, most hits filed as cytotoxic; 2% of 360,000 active;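 also: 0% = DMSO wells and -100% = cell-free medium wells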
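Viability of IDH1-knockdown HT-1080 fibrosarcoma cells was assessed by CellTiter-Glo after 48 h at 37 °C with titrated compound; concentration-effect curves were classified by fit quality and response size.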
The depositor's hits bear a star; ? = inconclusive; nt = not tested or not shown; [ ] = remark or other dose. Calls follow the shape of the dose curve; as a rule, active = well fitted curve in the direction sought with a large enough effect; inconclusive = small, poorly fitted or top-dose-only effect, or another doubt; inactive = no such curve, though single readings can be large; an effect the other way counts as inactive or inconclusive. Potency is read from the fitted curve at half-maximal effect.

SMILES	HepG2 tox	HT1080NT lethal	TDP1 cell noCPT	TGFb inhibitor	DT40 TDP1 CPT	HT1080 IDH1KD tx
O=C(Cn1c(-c2cscn2)nc2ccccc21)Nc1ccccc1F	7%	-7%	?	1%	7.9µM*	?
COc1ccc(CCNC(=S)N2CCC(C(=O)c3ccc(F)cc3)CC2)cc1OC	-36%	-17%	?	11µM*	?	?
CCNc1ncnc2[nH]ncc12	4%	0%	-1%	-3%	6%	1%
COCCN(C(=O)Cc1ccc(OC)c(OC)c1)c1nc(-c2cc(OC)ccc2OC)cs1	2%	11%	?	-7%	18µM*	9%
O=C(Cc1cccc(NC(=O)C2CCN(C(=O)CCc3ccccc3)CC2)c1)Nc1cccc(C(=O)N2CCOCC2)c1	-16%	0%	15µM*	-15%	15µM*	-1%
Cc1cc(C)cc(NC(=O)CN2CCc3cc4c(cc3C2C)OCCCO4)c1 (configuration not stated)	-27%	0%	?	?	?	-1%
COc1cc(-c2ccc(N3C(c4ccsc4)=Cc4ccc(F)cc4C3c3c[nH]c4ccc(C#N)cc34)cc2)cc(OC)c1OC (configuration not stated)	nt	-1%	?	nt	?	0%
CCOc1ccccc1-c1nn2c(Cc3ccccc3)nnc2s1	13µM*	-27%	-25%	?	-29%	?
CCOc1ccccc1CNCc1c(C(=O)O)n(Cc2ccccc2)c2cc(OC)ccc12	7%	nt	13µM*	?	?	nt
CCCCOCCCNC(=O)C[C@@H]1C[C@@]2(C(=O)OCC)CCC=C2N(Cc2cccc3ccccc23)C1=O	nt	?	18µM*	nt	21µM*	?
CC1CCN(c2nn3c(=O)c(C(=O)NC(C)C)cnc3s2)CC1	6%	nt	?	?	-19%	nt
Cc1ccccc1OCCCCn1c(CCNC(=O)C(C)(C)C)nc2ccccc21	-86%	nt	8.2µM*	16µM*	13µM*	nt
O=C(Cc1ccc(Cl)cc1)NNC(=O)C(=O)NC1CCCCC1	10%	1%	-16%	7%	0%	-11%
CN1C(c2ccc(F)cc2)=CS/C1=C(\C#N)c1nnc2n1-c1ccccc1SC2	0%	-26%	-15%	-12%	?	?
Cc1cccc(NC(=O)CN(C)C(=O)C2CC2)c1C	-51%	-3%	-6%	-12%	-5%	-2%
C[C@@H]1CN([C@@H](C)CO)S(=O)(=O)c2ccc(Br)cc2O[C@@H]1CN(C)C(=O)c1ccc(F)cc1	-24%	7%	?	7%	21µM*	-1%
Cc1ccc(NC(=O)CN(C)C(=O)c2cccc(S(=O)(=O)NCc3ccco3)c2)cc1	-2%	3%	2%	-2%	10%	7%
CCc1ccc([C@@H]2C[C@H]3[C@@H](CN2S(=O)(=O)c2ccc(C)cc2)C(=O)C[C@@H](c2ccc(Cl)cc2)N3S(=O)(=O)c2ccc(C)cc2)cc1	-4%	4%	-14%	-20%	-12%	14%
CC(C)(C)CN1C(=O)C(=O)NC[C@@H]1CC1CCCCC1	nt	21%	-7%	nt	-14%	8%
CCc1ccc(CN2CCc3nc(Nc4ccc5c(c4)OCCO5)ncc3C2)cc1	-36%	nt	23µM*	?	?	nt
O=C(Nc1cc(Cl)ccc1O)c1snnc1-c1ccccc1	-5%	-3%	16µM*	?	13µM*	?
CCS(=O)(=O)c1ccc2oc(Nc3ccc(C(C)(C)C)cc3)nc2c1	1%	-14%	15µM*	4%	16µM*	-15%
Cc1ccccc1Cn1c(C(=O)OC(C)C)cc2c1ccn2C	-2%	-5%	?	-9%	?	-13%
CC1(C)CC(NS(=O)(=O)c2ccc(C(C)(C)C)cc2)CC(C)(C)N1	-29%	-9%	?	-2%	-30%	-24%
CCN(CC)S(=O)(=O)c1ccc(C(=O)N2CC(=O)Nc3ccc(F)cc3C2c2ccccc2)cc1 (configuration not stated)	-2%	nt	?	14%	?	nt
CC(C)c1nnc(NC(=O)c2ccc3c(c2)OCO3)s1	-5%	12%	-12%	-8%	4%	8%
Clc1ccc(-c2nnc(SCc3nc4ccccc4[nH]3)o2)c(Cl)c1	-31%	-9%	9.2µM*	-15%	?	-13%
